The results in this text go back to PubChem BioAssay.

Test [1] has as its system transactivating tegument protein VP16 (Human herpesvirus 1). The experiment in a line: VP16 transactivation reporter inhibitors, counter-screen for SRC2 inhibitor project, cell-based, luminescence, single concentration (AID 652007). The following applies: cell-based VP16 transactivation luciferase reporter, at 8.9 µM, stronger effect = higher value. In general terms: Counterscreens check selectivity or assay interference.

For test [2], the target named is Nuclear receptor coactivator 2 (Homo sapiens) (UniProt Q15596). The test can be described thus: SRC2 coactivator transcriptional activity inhibitors, confirmation, cell-based, luminescence, HEK293, triplicate (AID 652008;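 active = mean inhibition above 46.5%, the solvent-only control mean plus 3 SD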;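 also: 0% = DMSO-treated cells and 100% = Gossypol at 36 µM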). Conditions: HEK293 GAL4-SRC2 luciferase reporter, at 8.9 µM, stronger effect = higher value. For orientation: A reporter such as luciferase makes a cellular process visible.

A number with no mark means an inactive call. The source made the active and inactive calls. Rule as the data show it, unless noted: active = inhibition above about 36%; inactive = the rest.

Sequence of Nuclear receptor coactivator 2 (Homo sapiens) (Q15596 whole entry, looked up, the tested form may be a part): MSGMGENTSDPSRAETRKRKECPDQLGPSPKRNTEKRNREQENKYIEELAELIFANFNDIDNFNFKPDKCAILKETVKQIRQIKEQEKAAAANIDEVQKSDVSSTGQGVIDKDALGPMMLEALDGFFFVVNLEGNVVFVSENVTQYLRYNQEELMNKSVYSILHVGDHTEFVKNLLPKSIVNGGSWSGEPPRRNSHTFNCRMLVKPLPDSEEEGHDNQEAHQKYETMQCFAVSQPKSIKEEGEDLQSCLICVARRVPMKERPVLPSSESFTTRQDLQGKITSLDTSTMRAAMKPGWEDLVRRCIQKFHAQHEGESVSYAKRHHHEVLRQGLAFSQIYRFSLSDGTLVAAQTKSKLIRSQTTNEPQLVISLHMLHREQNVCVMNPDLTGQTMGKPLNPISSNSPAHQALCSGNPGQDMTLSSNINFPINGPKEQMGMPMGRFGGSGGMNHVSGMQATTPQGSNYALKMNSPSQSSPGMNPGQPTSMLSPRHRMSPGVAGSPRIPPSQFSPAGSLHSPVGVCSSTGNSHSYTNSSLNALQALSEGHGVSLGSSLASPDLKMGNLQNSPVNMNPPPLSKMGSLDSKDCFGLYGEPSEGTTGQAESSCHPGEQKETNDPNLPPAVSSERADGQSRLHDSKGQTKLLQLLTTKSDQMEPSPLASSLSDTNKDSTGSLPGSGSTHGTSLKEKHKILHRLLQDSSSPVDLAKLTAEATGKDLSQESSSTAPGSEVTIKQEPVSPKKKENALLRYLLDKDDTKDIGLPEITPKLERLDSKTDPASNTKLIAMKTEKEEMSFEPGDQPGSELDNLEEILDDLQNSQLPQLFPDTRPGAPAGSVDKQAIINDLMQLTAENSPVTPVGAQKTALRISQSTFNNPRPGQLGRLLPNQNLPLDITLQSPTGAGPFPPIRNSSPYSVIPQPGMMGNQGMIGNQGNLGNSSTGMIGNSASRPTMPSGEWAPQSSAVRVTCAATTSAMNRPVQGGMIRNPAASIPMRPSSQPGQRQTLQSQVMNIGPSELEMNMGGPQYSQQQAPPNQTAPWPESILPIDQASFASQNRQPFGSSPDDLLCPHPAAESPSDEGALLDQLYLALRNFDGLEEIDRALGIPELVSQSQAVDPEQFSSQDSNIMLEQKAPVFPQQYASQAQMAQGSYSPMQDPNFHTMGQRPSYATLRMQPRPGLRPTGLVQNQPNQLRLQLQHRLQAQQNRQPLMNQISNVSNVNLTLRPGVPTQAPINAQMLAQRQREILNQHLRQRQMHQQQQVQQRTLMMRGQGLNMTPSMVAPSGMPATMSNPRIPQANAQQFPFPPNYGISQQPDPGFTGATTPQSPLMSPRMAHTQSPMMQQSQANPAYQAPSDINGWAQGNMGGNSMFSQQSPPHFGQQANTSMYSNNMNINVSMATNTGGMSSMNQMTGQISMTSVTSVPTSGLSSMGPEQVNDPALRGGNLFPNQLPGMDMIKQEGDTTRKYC

What is called inhibition is the relative decrease from the control value, in per cent. Take `CCOc1ccc(C(=O)CCC(=O)Nc2cccc(S(=O)(=O)N3CCCCC3)c2)cc1`: the inhibition in test [1] is 4.55%; in test [2] it was 44.2%.
Regarding `O=C1CSC(c2ccc([N+](=O)[O-])cc2)N1c1ccc(O)cc1` (stereo not drawn), the inhibition in test [1] was 5.23%; in test [2], -13.8%.
For `CCN1CCCc2cc(CN(CCN3CCOCC3)C(=S)Nc3ccccc3OC)ccc21`, the values for the inhibition in test [1] and in test [2] were -14.1% and -10.6%, respectively.
Regarding `CC(=O)Nc1ccc(NC(=O)c2cc(=O)c3ccccc3o2)cc1`, the values for the inhibition in test [1] and in test [2] were -12.5% and -8.33%, respectively.
For `O=C(Nc1nccs1)c1cc2c(s1)CCCCC2`, in that order: 0.43% and 38.7%.
As for `CCN(CC)c1nc(C=Cc2ccc(N(C)C)cc2)c2nccnc2n1`, the inhibition in test [1] was 17.1%; in test [2], 21.8%.
In the case of `Cc1cc(C(=O)CN2C(=O)c3ccccc3S2(=O)=O)c(C)n1-c1ccccc1`, the inhibition in test [1] is -10.4%; in test [2] it was 55.4% (active).
In the same order, the values of `CCOc1ccc(-c2cc(CCCC(=O)NCc3ccc(C)cc3)no2)cc1` are 31.4% and 60.2% (active).
For `O=C(CCl)N1c2ccccc2CCc2ccccc21`, in that order: 29.1% and 31.7%.
Turning to `CCS(=O)(=O)c1ncc(Cl)c(C(=O)Nc2ccc(S(=O)(=O)N3CCC(C)CC3)cc2)n1`, the inhibition in test [1] is 89.9% (active); in test [2], 86.7% (active).
For `CCNC(=O)COc1ccc(/C=C2\COc3ccccc3C2=O)cc1OC`, in that order: 3.8% and 78.1% (active).
Consider `CC(C)(C)c1ccc(-c2noc(CCC(=O)NCC3CCCO3)n2)cc1` (stereo not drawn), for which the inhibition in test [1] was 42.1% (active); in test [2], 67.2% (active).
In the same order, the values of `Nc1ncc([N+](=O)[O-])c(Oc2ccccc2F)n1` are -7% and -16.8%.
For `C[C@@H]1CN([C@H](C)CO)C(=O)c2cc(NC(=O)Nc3ccc(C(F)(F)F)cc3)ccc2O[C@H]1CN(C)S(=O)(=O)c1ccccc1`, in that order: 18.9% and 32.9%.
